# From PubChem BioAssay
# This is a sample that favours compounds with a hit; in the whole collection about 1.9% have one here.
# GLD-1 RNA inh: GLD-1-TGE RNA interaction inhibition (C. elegans); Q17339; purified GLD-1 + fluorescein TGE RNA, fluorescence polarization; inhibition, % at 5.96 µM; 0.44% of 320,000 active;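 active means percent inhibition above a per-plate cutoff, the plate mean of test compounds plus 3 SD, cut at about 30% in these data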;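 further: 0% = DMSO wells with GLD-1 and probe and 100% = wells lacking GLD-1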
# LANA-H2B inh: blocks KSHV LANA binding to histone H2A/H2B; cell-free LANA-H2A/H2B peptide, fluorescence polarization; inhibition, % (concentration not given with the values); 0.6% of 320,000 active; AID 2629; in the data active means inhibition mostly above about 10%, no sharp cut-off; inactive means mostly below about 6.7%
# MEX-5 binding: C. elegans MEX-5 TCR-2 RNA binding activity; 0.38% of 300,000 active; Q9XUB2; AID 1832; MEX-5/FITC-TCR2 RNA binding, fluorescence polarization; hits give low values; activity score (negative = inhibition of binding), % at 10 µM;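 active means inhibition past about -25% in most replicates, and total fluorescence under double the plate's negative control median, limit read from the data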;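 further: 0% = DMSO and -100% = 5 µM competing unlabeled TCR2 RNA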
# MCL1 BIM primary: inhibitors of human MCL1 binding to BIM-BH3 peptide. Q07820. GST-MCL1 / FITC-Bim-BH3 fluorescence polarization. inhibition, % at 10.9 µM. 0.68% of 320,000 active. AID 2057;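 active means inhibition above the mean inhibition of all tested compounds plus 3 SD, set per campaign, cut at about 40% in these data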;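 further: 0% = DMSO wells and 100% = unlabeled Bim-BH3 peptide control; higher means more loss of mP so more displacement of Bim peptide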
# Target sequence (Q07820 whole entry, looked up): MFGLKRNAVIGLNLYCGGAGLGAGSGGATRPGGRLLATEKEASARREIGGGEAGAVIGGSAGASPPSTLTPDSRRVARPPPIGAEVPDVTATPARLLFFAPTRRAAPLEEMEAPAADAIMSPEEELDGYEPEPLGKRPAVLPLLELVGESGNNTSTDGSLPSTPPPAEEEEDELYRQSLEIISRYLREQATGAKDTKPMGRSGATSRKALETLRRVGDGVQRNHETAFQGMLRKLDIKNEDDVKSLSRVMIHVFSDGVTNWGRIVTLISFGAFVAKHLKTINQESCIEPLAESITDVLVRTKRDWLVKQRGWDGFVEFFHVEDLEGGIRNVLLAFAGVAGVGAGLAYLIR
# BCLXL inh: Bcl-xL (human) inhibition | Q07817 | GST-Bcl-xL / FITC-Bim BH3 peptide fluorescence polarization | inhibition, % at 10.9 µM | 0.7% of 320,000 active | AID 2129;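 active means inhibition above the mean of all tested compounds plus 3 SD, cutoff set per campaign, cut at about 30% in these data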;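 further: 0% = DMSO wells and 100% = unlabeled Bim-BH3 peptide competitor; inhibitors lower millipolarization by displacing the labeled peptide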
# Target sequence (Q07817 whole entry, looked up): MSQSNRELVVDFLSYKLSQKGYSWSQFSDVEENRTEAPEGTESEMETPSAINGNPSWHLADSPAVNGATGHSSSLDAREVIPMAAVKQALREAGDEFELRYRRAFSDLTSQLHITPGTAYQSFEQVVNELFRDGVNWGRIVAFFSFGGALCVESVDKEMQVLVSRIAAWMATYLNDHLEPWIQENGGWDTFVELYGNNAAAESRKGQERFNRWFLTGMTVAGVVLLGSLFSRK
# CR mimetic SO: yeast age-related superoxide inhibition as caloric restriction mimetic | S. cerevisiae aged cells, superoxide DHE fluorescence; hits give low values | superoxide response (% of plate mean), % at 10 µM | 0.18% of 330,000 active;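 active means superoxide response under a set limit, about three screen SD below normal, cut at about 65% in these data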;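 further: yeast aged for seven days with compound at 30 °C before DHE staining; 100% = average MFI of all compound-treated wells on the plate with controls excluded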
# CR mimetic CP: yeast aging superoxide inhibition, cherry pick confirmation; superoxide response (% of plate), % at 10 µM; 1% of 850 active; S. cerevisiae aging, superoxide DHE fluorescence; hits give low values; shares compounds with CR mimetic SO;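 active means superoxide signal below 65% of the plate average of sample wells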;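 further: cells aged with compound for 7 days at 30 degrees C before staining; 100% equals mean DHE fluorescence of all compound wells on the plate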
# DHE fluor count: counter-screen for compounds affecting DHE oxidation and fluorescence in yeast | shares compounds with CR mimetic SO | S. cerevisiae BY4741, flow cytometry; hits give low values | fluorescence response, % at 10 µM | 850 tested, under 10 active;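 active means fluorescence response below 15%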;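 further: percent of the mean fluorescence averaged over all compound wells on the plate; lower means stronger quenching of DHE signal or ROS scavenging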
# * = called active by the depositor; · = not tested or not shown.
SMILES,GLD-1 RNA inh,LANA-H2B inh,MEX-5 binding,MCL1 BIM primary,BCLXL inh,CR mimetic SO,CR mimetic CP,DHE fluor count
COc1ccc(C)cc1NC(=O)CSc1ccc(-c2ccccn2)nn1,0,-2,-4,1,6,131,122,93
COc1ccc(C(=O)NCc2nnc(SCC(=O)Nc3ccccc3OC)n2C)cc1,9,-2,1,3,3,99,·,·
Cc1c(C(=O)O)oc2ccc(S(=O)(=O)NC3CCCCCCC3)cc12,-6,1,-3,-11,-1,63*,110,131
COc1cc(Nc2ncnc(N)n2)cc(OC)c1,4,3,-1,-1,1,59*,105,110
COc1ccc(S(=O)(=O)N2CCCC2)cc1C(C)C,7,8,-1,-1,0,97,104,89
CC(C)c1ccc(NC(=O)Cn2c(=O)oc3ccccc32)cc1,-4,-5,0,-5,3,65*,95,110
COc1ccc(CC(=O)OCC(=O)Nc2cc(Cl)ccc2C)cc1,-3,-4,·,·,·,63*,98,92
CCC(C)(C)c1ccc(OCCCC[n+]2cccc(C)c2)c(C(C)(C)CC)c1,·,·,-2,·,·,·,121,107
COc1ccc(CNS(=O)(=O)c2ccc3oc(C(=O)O)c(C)c3c2)cc1,3,-2,-3,4,1,63*,100,121
O=c1c2ccc(Cl)cc2nc(-c2ccc([N+](=O)[O-])cc2)n1O,7,-3,0,11,3,54*,87,90
Cc1cccc([C@@H](NC(=O)OC(C)(C)C)C(=O)OC(C)(C)C)c1,3,4,·,6,0,62*,102,91
O=C(c1cccnc1)N1CCN(c2ccc([N+](=O)[O-])cc2Cl)CC1,-1,4,2,10,3,115,·,·
CC(=O)N(Cc1c(C#N)c2ccccc2n1C)c1ccccc1,-6,1,3,-2,-5,100,·,·
O=C(c1ccccc1Br)N1CCN(c2ccccc2)CC1,2,0,3,-9,-5,98,107,95
CC1CCCCC1NC(=O)COc1ncnc2sccc12 (stereo unspecified),5,·,·,1,2,105,·,·
COCCn1c(C)cc(/C=C(\C#N)C(=O)OCC(=O)N(C)c2c(N)n(Cc3ccccc3)c(=O)[nH]c2=O)c1C,9,0,5,-5,3,98,·,·
Cc1ccc(C(C)NC(=O)CSc2ccc(S(=O)(=O)N3CCOCC3)cn2)cc1C (stereo unspecified),5,3,·,3,6,92,·,·
Fc1ccccc1COc1ccc(C(=S)N2CCCC2)cc1,0,-1,2,8,1,65*,107,93
O=C(NNc1ccc(Cl)cc1)c1c(F)cccc1Cl,1,-1,0,-8,10,84,·,·
O=C(NCc1ccco1)c1ccc(Cl)c(S(=O)(=O)N2CCCC2)c1,1,-2,·,10,-2,131,·,·
CC(=O)Nc1ccc(NC2=C(Cl)C(=O)c3ccccc3C2=O)cc1,·,·,-3,·,·,·,·,·
COc1ccc(OCc2nnc(SCC(=O)Nc3ccc(C)cc3)o2)cc1,5,0,1,-5,-5,106,·,·
Cc1cccc(NC(=O)Cn2c(=O)n(CCC(=O)NC3CCCC3)c(=O)c3ccccc32)c1,-3,0,-1,-1,0,102,·,·
CCN1C(=O)C(CC(=O)Nc2ccc(OC)cc2)N(CCc2ccc(OC)cc2)C1=S (stereo unspecified),-1,-3,1,6,3,105,·,·
COc1cc(SC)ccc1C(=O)N1CCN(c2ccc(O)cc2)CC1,7,1,-1,17,21,86,100,94
SMILES,GLD-1 RNA inh,LANA-H2B inh,MEX-5 binding,MCL1 BIM primary,BCLXL inh,CR mimetic SO,CR mimetic CP,DHE fluor count
COc1cc2c(cc1OC)CN(C(=O)/C=C/c1cc(OC)c(OC)c(OC)c1)CC2,-6,-3,1,-11,-4,63*,97,98
O=C(O)c1ccc2oc(=O)c(S(=O)(=O)c3ccc(F)cc3)cc2c1,6,0,1,0,2,101,·,·
CCN(CC(=O)Nc1ccc2c(c1)OCCO2)C(=O)CCc1ccccc1Cl,4,-2,·,-2,0,114,·,·
CSc1cccc(NS(=O)(=O)c2ccccc2)c1,-3,-2,-1,0,3,104,100,102
CN(C)S(=O)(=O)c1cccc(NC(=O)c2ccc(NS(=O)(=O)c3cccs3)cc2)c1,5,-2,·,·,·,110,·,·
CC(C)NC(=O)c1ccc(C(C)C)cc1,-1,-13,1,-7,-6,52*,108,106
C=C(C)CNC(=S)NNC(=O)c1ccncc1,-1,2,-2,2,-2,92,·,·
O=C(CC1CCCCC1)NCCS(=O)(=O)N1CCN(c2ccccc2)CC1,4,-6,-1,-8,-1,64*,96,107
COc1ccc(S(=O)(=O)N2CCCC2)cc1OC,6,1,-2,12,1,101,·,·
C=C(C)CNC(=S)NNC(=O)CCn1c2ccc(Cl)cc2c2cc(Cl)ccc21,-2,-4,-4,10,2,106,108,90
O=C(c1ccc(Cl)cc1)N1CCN(c2ccc(F)cc2)CC1,3,-2,1,5,9,71,89,103
CC(=O)Nc1ccc(NS(=O)(=O)c2ccccc2)cc1,-12,-4,1,4,6,97,104,88
CCOc1cccc(/C=C/c2ccc3cccc(O)c3n2)c1OC,0,-9,-3,1,4,42*,101,95
CCOc1ncccc1C(=O)OC(C)C(=O)Nc1ccc(N2CCOCC2)cc1 (stereo unspecified),1,-2,·,·,·,103,·,·
Cc1ccc(S(=O)(=O)N2CCCC2C(=O)O)cc1 (stereo unspecified),6,-2,1,0,2,92,·,·
CCOc1ncccc1C(=O)N1CCN(c2cc(Cl)ccc2C)CC1,3,-5,0,-5,1,106,90,112
CCOc1nc(Nc2ccccc2F)nc(OCC)n1,-5,4,1,2,4,114,·,·
COc1cccc(CN(C)C(=O)CNC(=O)c2ccc3c(c2)OCO3)c1OC,-4,1,0,3,6,95,·,·
